Experiment [1] has as its system Zika virus NS2B-NS3 protease (linked). Briefly: 384 well plate NINDS AMC confirmatory qHTS for Zika virus inhibitors (AID 1347163). Also: potency is read from the fitted curve at half-maximal effect; nearly all actives have a fitted effect of over 50% in size. Particulars: Recombinant NS2B-NS3 protease, Ac-VKTGKR-AMC fluorescence. The essentials:
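Linked NS2B-NS3 protease (final 5 nM, 30 nM or 60 nM) was preincubated with compounds (final up to 1 mM) for ~15 minutes. Ac-VKTGKR-AMC substrate (final 30 microM) then reacted for 25 minutes at room temperature in the dark. Fluorescence (ex 355/em 460 nm) was normalized to no-enzyme and no-inhibitor controls.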
For orientation: qHTS replaces the single test concentration by a dilution series.

Experiment [2] in a line: Vero cells viability qHTS for Zika virus inhibitors (AID 1347167). To be noted: cytotoxicity counter-screen (Zika); series mostly up to 45.9 µM. The essentials:
(§1)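 Counter-screen for cytotoxicity of hits from NS2B-NS3 protease qHTS. Overnight-attached cells (2.5 x 10^5 cells/mL, DMEM/4% FBS) were dosed in titration, incubated 24 to 48 hours, then assayed by CellTiter Glo.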

The nature of experiment [3]: HepG2 cells viability qHTS for Zika virus inhibitors (AID 1347168). To be noted: Zika counter-screen; series mostly up to 45.9 µM. The essentials:
as §1

Experiment [4] is described as follows: Tertiary RLuc qRT-PCR qHTS assay for Zika virus inhibitors (AID 1347169). Also: nearly all actives have a fitted effect of over 55% in size. Also: potency is read from the fitted curve at half-maximal effect. Particulars: infected Vero cells, reporter luminescence, 48-72 h; series mostly up to 45.9 µM. The gist of the method: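 Orthogonal cell-based infection assay using recombinant ZIKV-RLuc (Cambodian) in Vero cells; compound added prior to virus at MOI 1-2. Incubation lasts 48-72 hrs at 37 degrees C before live-cell Renilla substrate is added and luminescence measured.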

For three compounds, Potency and outcome results are on record in PubChem BioAssay (NCATS).

Records with an inconclusive call do not appear. Activity calls are given as the source filed them. Calls follow the shape of the dose curve; as a rule, active = well fitted curve in the direction sought with a large enough effect; inconclusive = small, poorly fitted or top-dose-only effect, or another doubt; inactive = no such curve, though single readings can be large; an effect the other way counts as inactive or inconclusive.

As to `CN(C)[C@@H]1C(=O)C(C(N)=O)=C(O)[C@@]2(O)C(=O)C3=C(O)c4c(O)ccc(Cl)c4[C@@](C)(O)[C@H]3C[C@@H]12`, the Potency in experiment [1] is 0.562 µM (active).

Turning to `CC[C@H](C)[C@H]1O[C@]2(C=C[C@@H]1C)C[C@@H]1C[C@@H](C/C=C(\C)[C@@H](O[C@H]3C[C@H](OC)[C@@H](O[C@H]4C[C@H](OC)[C@@H](O)[C@H](C)O4)[C@H](C)O3)[C@@H](C)/C=C/C=C3\CO[C@@H]4[C@H](O)C(C)=C[C@@H](C(=O)O1)[C@]34O)O2`, the compound was classed as inactive in experiment [2] and in experiment [3]. Besides, the Potency in experiment [4] is 20.8 µM (active).

`C[C@@H]1[C@@H]2Cc3ccc(O)cc3[C@@]1(C)CCN2CC1CC1`: the outcome in experiment [2] and in experiment [3] was inactive. In addition, the Potency result in experiment [4] was “inactive”.
